Results filed as inconclusive are left out. Calls of active or inactive are those of the source.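 Rule for the calls: active = GFP signal above the screen-wide mean plus 3 SD, that is over about 124.5% of the solvent control; inconclusive = no reading because the compound's own fluorescence disturbed strain identification; inactive = the rest.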

The nature of this assay: modulators of AGP1-GFP expression in yeast TOR pathway, primary screen, cell-based, multiplex flow cytometry, S. cerevisiae (AID 1887).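 Note: AGP1-GFP fusion strain of S. cerevisiae within a five-strain barcoded multiplex.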 The following applies: 3 h, at 10 µM, stronger effect = higher value.
As to `Cc1nc(-c2coc3c(CN(C)C)c(O)ccc3c2=O)cs1`, the GFP response, % of DMSO was 88% (inactive). Under `COCCCN1C(=O)C(=O)/C(=C(/O)c2ccc3c(c2)CC(C)O3)C1c1cccnc1` (configuration not stated) stands 111% (inactive). The same measure for `O=C(Nc1ccccc1C(=O)N1CCCCCC1)c1ccccc1Cl`: 102% (inactive); for `Fc1ccc(-c2cc(-c3ccccc3)nc(-n3cccn3)n2)cc1`: 75.4% (inactive). Under `NS(=O)(=O)c1cc2c(cc1Cl)NC(C(Cl)Cl)NS2(=O)=O` (configuration not stated) stands 112% (inactive); under `CCC(C(=O)Nc1ccc2c(c1)OCCO2)c1ccccc1` (configuration not stated), 110% (inactive); under `c1ccc(CNc2ncnc3nc[nH]c23)cc1`, 97.8% (inactive). `Cc1cc(/C=N/O)c(C)n1-c1ccc(Br)cc1`: the GFP response, % of DMSO is 91.1% (inactive). The same measure for `COc1ccc(/C=C/C(=O)c2cc3cccc(OC)c3oc2=O)cc1`: 95.7% (inactive); for `Cc1ccc(C2=NOC(=O)/C2=C\C=C\c2ccccc2)cc1`: 73.5% (inactive). Take `CCc1ccc(/C=C2\Oc3cc(OC(=O)N4CCOCC4)ccc3C2=O)cc1`: the GFP response, % of DMSO is 79.8% (inactive). Take `COc1cc(NC(=S)NN2CCN(C)CC2)cc(OC)c1OC`: the GFP response, % of DMSO was 106% (inactive). The same measure for `C[C@]12CCC3C(CC=C4C[C@@H](O)CC[C@@]43C)C1CCC2[C@]1(C)CCC(=O)O1` (some centres not stated): 95.7% (inactive); for `COC(=O)c1cc(OC)c(OC)cc1NC(=O)CN1C(=O)c2ccccc2C1=O`: 99.4% (inactive).

In the case of `c1ccc(CN(CC2=NCCN2)c2ccccc2)cc1`, the GFP response, % of DMSO is 84.3% (inactive). The same measure for `Cc1oncc1C(=O)Nc1ccc(C(F)(F)F)cc1`: 105% (inactive); for `Cn1cc(C2N3CC4(C)CN2CC(C)(C3)C4=O)c2ccccc21` (configuration not stated): 104% (inactive).
